Measured values reported in PubChem BioAssay (Tox21).
Inconclusive results are not listed. Calls of active or inactive are those of the source. Unless noted, the call rests on the fitted dose curve.

What was measured:
[1] = qHTS assay to identify small molecule agonists of the sonic hedgehog signaling (Shh) pathway (AID 1259368);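 further: NIH/3T3-derived 3T3Gli1-Luc cells carrying a stable Gli1-driven firefly luciferase reporter; series mostly up to about 92 µM; nearly all actives have a fitted effect of over 15% in size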
In short: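 Cells of a mouse NIH/3T3 clone stably expressing luciferase under the Gli1 transcriptional response element are exposed to test chemicals for 24 hr at 37 C. Pathway activation is detected as a rise in luminescence.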

[2] = qHTS assay to identify small molecule antagonists of the sonic hedgehog signaling (Shh) pathway (AID 1259369); further: nearly all actives have a fitted effect of over 45% in size
In short: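 Cells are plated and held 4hr at 37 C, compounds (DMSO) are pinned in, conditioned medium is added to stimulate the pathway, and after 24hr luciferase reagent is added for 30min before luminescence is read.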

[3] = molecular target: Estrogen receptor beta (Homo sapiens) (UniProt Q92731); assay: qHTS assay to identify small molecule agonists of the estrogen receptor beta (ER-beta) signaling pathway (AID 1259377; active means well fitted activation curve with a large enough effect in the signal ratio in the repeat runs, not every such curve was filed as active; the % refers to the signal ratio)
In short: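 qHTS in ER-beta-UAS-bla HEK293T cells: 6 hr settling, then 16 hr compound at 37C, then LiveBLAzer substrate 2 h at RT before fluorescence reading.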

[4] = molecular target: Estrogen receptor beta (Homo sapiens) (UniProt Q92731); assay: qHTS assay to identify small molecule antagonists of the estrogen receptor beta (ER-beta) signaling pathway (AID 1259378; active means well fitted inhibition curve with a large enough effect in the signal ratio in the repeat runs, not every such curve was filed as active; the % refers to the signal ratio)
In short: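 ER-beta-UAS-bla HEK293T cells in 2% charcoal-stripped FBS medium treated with compound plus 1nM final 17-beta-estradiol for 16 hr at 37C. Beta-lactamase reporter read by FRET substrate fluorescence after 2 hours at room temperature.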

[5] = qHTS assay to identify small molecule agonists of the androgen receptor (AR) signaling pathway in the presence of an antagonist - cell viability counter screen (AID 1259379; active means well fitted curve in the direction sought with a large enough effect in the repeat runs; an effect the other way counts as inactive or inconclusive;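 further: MDA-kb2 human breast cancer cells carrying an MMTV luciferase reporter; series mostly up to about 92 µM; nearly all actives have a fitted effect of over 25% in size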)
In short: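 Cytotoxicity is assessed by CellTiter-Fluor in MDA-kb2 cells carrying an MMTV-driven luciferase reporter. Cells receive 3.0uM nilutamide plus compounds at 15 concentrations and incubate 16 hr at 37C without CO2 before fluorescence reading.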

[6] = qHTS assay to identify small molecule agonists of the estrogen receptor beta (ER-beta) signaling pathway - cell viability counter screen (AID 1259380; active means well fitted curve in the direction sought with a large enough effect in the repeat runs; an effect the other way counts as inactive or inconclusive; further: nearly all actives have a fitted effect of over 30% in size)
In short: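 Cytotoxicity is measured in parallel with the reporter screen: after 16 hr compound exposure at 37C and a 2 hr LiveBLAzer step, CellTiter-Glo is added to the same ER-beta-UAS-bla HEK293T wells and luminescence read after 30 min.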

[7] = molecular target: Androgen receptor (Homo sapiens) (UniProt P10275); assay: qHTS assay to identify small molecule agonists of the androgen receptor (AR) signaling pathway in the presence of an antagonist (AID 1259381); further: nearly all actives have a fitted effect of over 15% in size
In short: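 Agonist-mode confirmation screen: human MDA-kb2 cells stably expressing luciferase under an MMTV promoter bearing AR and GR response elements, co-treated with 3.0uM nilutamide (final). Luminescence measured after 16hr compound incubation.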

[8] = qHTS assay to identify small molecule antagonists of the estrogen receptor beta (ER-beta) signaling pathway - cell viability counter screen (AID 1259382; active means well fitted curve in the direction sought with a large enough effect in the repeat runs; an effect the other way counts as inactive or inconclusive; further: series mostly up to about 92 µM; nearly all actives have a fitted effect of over 55% in size)
In short: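 Cytotoxicity counter screen multiplexed with the beta-lactamase antagonist assay: GripTite HEK293T ER-beta-bla cells were treated 16 hr with test chemicals in the presence of 1nM 17-beta-estradiol, and viability was measured by CellTiter-Glo.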

[9] = qHTS assay to identify small molecule agonists or antagonists of the thyroid stimulating hormone receptor (TSHR) signaling pathway - wild type cell line counter screen (AID 1259384)
In short: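 Wild-type Hek293 cells, 800/well, 18 h at 37C, then compound with Ro20-1724 for 30 min RT. cAMP by HTRF (cAMP-d2/anti-cAMP cryptate), 1 h RT, fluorescence read. 15 concentrations, triplicates.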

[10] = molecular target: Estrogen receptor (Homo sapiens) (UniProt P03372); assay: qHTS assay to identify small molecule agonists of the estrogen receptor alpha (ER-alpha) signaling pathway in the presence of an antagonist (AID 1259383); further: top concentration of the series differs between compounds; nearly all actives have a fitted effect of over 15% in size
In short: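 Agonist-mode confirmation in the presence of the ER antagonist ICI-182,780 at 10.0nM final. Breast-derived VM7Luc4E2 reporter cells were exposed to compounds for 22hr, and ERE-driven luciferase was quantified by luminescence.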

Measured: Potency

Sequence of Androgen receptor (Homo sapiens) (P10275 whole entry, looked up): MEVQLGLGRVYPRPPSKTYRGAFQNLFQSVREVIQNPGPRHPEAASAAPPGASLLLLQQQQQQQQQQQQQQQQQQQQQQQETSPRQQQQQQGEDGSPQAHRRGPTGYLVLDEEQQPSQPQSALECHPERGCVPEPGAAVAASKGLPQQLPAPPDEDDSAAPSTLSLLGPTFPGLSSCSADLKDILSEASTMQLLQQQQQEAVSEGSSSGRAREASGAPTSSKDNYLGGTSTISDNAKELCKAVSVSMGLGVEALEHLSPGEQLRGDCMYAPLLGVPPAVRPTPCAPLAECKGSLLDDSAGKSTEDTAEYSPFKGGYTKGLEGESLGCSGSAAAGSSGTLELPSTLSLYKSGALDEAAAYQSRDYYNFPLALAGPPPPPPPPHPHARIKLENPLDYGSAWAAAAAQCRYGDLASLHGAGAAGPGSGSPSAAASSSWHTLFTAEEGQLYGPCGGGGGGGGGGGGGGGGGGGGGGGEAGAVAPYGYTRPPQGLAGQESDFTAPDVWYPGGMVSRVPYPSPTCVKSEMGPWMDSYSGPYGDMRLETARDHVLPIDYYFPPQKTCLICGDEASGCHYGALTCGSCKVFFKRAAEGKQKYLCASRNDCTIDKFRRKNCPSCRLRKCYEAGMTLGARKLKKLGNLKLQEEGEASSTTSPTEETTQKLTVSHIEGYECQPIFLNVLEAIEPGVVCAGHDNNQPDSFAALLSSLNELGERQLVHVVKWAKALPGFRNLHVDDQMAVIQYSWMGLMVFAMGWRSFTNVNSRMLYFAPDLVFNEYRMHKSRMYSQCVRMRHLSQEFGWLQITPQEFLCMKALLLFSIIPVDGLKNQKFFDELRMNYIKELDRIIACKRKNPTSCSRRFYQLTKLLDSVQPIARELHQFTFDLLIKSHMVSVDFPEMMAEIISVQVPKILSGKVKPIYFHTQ
Sequence of Estrogen receptor beta (Homo sapiens) (Q92731 whole entry, looked up): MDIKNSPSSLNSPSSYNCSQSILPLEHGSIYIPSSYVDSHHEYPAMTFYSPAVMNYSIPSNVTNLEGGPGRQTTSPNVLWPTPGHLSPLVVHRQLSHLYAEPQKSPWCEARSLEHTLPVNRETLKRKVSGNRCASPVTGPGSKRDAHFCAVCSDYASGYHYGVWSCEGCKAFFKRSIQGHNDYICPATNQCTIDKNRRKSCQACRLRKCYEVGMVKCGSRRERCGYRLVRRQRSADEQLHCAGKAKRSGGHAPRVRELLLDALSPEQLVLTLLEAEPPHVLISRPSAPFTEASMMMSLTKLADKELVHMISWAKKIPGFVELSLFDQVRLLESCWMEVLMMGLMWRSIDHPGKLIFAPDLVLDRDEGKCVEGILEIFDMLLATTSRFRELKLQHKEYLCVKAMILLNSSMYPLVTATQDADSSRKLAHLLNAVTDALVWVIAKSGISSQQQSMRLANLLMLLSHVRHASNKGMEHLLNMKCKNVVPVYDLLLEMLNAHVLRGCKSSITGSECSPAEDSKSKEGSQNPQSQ
Sequence of Estrogen receptor (Homo sapiens) (P03372 whole entry, looked up): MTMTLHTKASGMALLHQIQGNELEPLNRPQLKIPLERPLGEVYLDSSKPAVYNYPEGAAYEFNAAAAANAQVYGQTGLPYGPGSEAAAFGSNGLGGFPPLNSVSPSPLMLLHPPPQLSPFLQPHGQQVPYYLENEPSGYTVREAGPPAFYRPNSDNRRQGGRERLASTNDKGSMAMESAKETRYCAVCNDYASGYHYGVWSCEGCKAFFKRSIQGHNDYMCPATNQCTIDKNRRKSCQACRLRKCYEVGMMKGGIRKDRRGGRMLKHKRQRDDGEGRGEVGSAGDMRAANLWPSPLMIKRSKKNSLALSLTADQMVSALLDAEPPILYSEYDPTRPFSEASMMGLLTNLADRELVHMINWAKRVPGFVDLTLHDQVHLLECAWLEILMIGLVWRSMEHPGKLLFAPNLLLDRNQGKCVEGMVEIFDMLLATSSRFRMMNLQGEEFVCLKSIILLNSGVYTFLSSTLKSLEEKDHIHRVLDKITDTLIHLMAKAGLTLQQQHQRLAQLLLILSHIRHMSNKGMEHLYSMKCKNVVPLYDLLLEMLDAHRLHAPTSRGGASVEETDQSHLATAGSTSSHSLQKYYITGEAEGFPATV

CC(S)C(=O)NCC(=O)O (centres undefined)
not listed: [10]
inactive: all other assays above

CC(CN)CC(C)(C)CCN (centres undefined)
not listed: [7] | [10]
inactive: all other assays above

C=C1CC/C=C(\C)CC[C@@H]2[C@@H]1CC2(C)C
not listed: [7]
inactive: all other assays above

O=S(=O)(O)c1ccc2cc(O)c(S(=O)(=O)O)cc2c1
not listed: [7]
inactive: all other assays above

COC(=O)CCCCCCCC(=O)OC
not listed: [7]
inactive: all other assays above

CN(C)C(=O)CNC(=O)Cc1ccccc1
not listed: [7] | [9]
inactive: all other assays above

CN(C)c1ccc(C=O)cc1
not listed: [7] | [9]
inactive: all other assays above

CCC(C=O)CC
not listed: [7] | [10]
inactive: all other assays above

CC(C)CC(=O)O
not listed: [7] | [10]
inactive: all other assays above

CCCOC(=O)C(C)O (centres undefined)
inactive: all assays above

CCN1CCc2nc(N)oc2CC1
not listed: [7]
inactive: all other assays above

C[C@H](N)[C@H](O)c1cccc(O)c1
not listed: [7]
inactive: all other assays above

COc1nccnc1NS(=O)(=O)c1ccc(N)cc1
not listed: [9] | [10]
inactive: all other assays above

CC(C)CCCC(C)(C)O
not listed: [7]
inactive: all other assays above

CCCCC(CC)COCCO (centres undefined)
not listed: [7] | [9]
inactive: all other assays above

CCCCN
not listed: [7] | [9]
inactive: all other assays above

CCCCCCCCCCCCCC
not listed: [7] | [10]
inactive: all other assays above

CC(N)C(=O)OC(C)(C)Cc1ccc(Cl)cc1 (centres undefined)
not listed: [7]
inactive: all other assays above

CCCCCCCCC1CCC(=O)O1 (centres undefined)
not listed: [7] | [9]
inactive: all other assays above

OCCN(CCO)c1cccc(Cl)c1
not listed: [9] | [10]
inactive: all other assays above

O=C(NCC(O)CO)c1c(I)c(C(=O)NCC(O)CO)c(I)c(N(CCO)C(=O)CO)c1I (centres undefined)
not listed: [7] | [10]
inactive: all other assays above

C=C(C)C1CCC(C)(O)CC1 (centres undefined)
not listed: [10]
inactive: all other assays above

Nc1ccc(S(=O)(=O)Nc2ccc(Cl)nn2)cc1
not listed: [9] | [10]
inactive: all other assays above

C[C@@H](O)[C@H]1C(=O)N2C(C(=O)O)=C(SCCN=CN)C[C@H]12
not listed: [7]
inactive: all other assays above

COC(=O)CCc1ccc(OCC(O)CNC(C)C)cc1 (centres undefined)
not listed: [7] | [10]
inactive: all other assays above

CC(COC(C)(C)C)OCCCO (centres undefined)
not listed: [7] | [9] | [10]
inactive: all other assays above
